These results are taken from PubChem BioAssay (EPA / NIEHS).

As usually defined, the AC50 is the concentration at which the activity in the assay is half-maximal.

Test [1] can be described thus: ATG_GLI_CIS: Attagene CIS-FACTORIAL HepG2 Assay for human Zinc Finger Protein GLI1 (AID 2282945). To be noted: HepG2, Attagene cis-factorial reporter mRNA, GLI element; actives raise or lower the signal. The essentials:
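Bidirectional curve fits relative to DMSO, using reporter mRNA levels from RT-PCR plus capillary electrophoresis. Cells were HepG2 transiently carrying cis-regulated reporter constructs, harvested 24 h after dosing.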

In test [2] the target is Bile acid receptor (Homo sapiens) (UniProt Q96RI1). As to the kind of experiment: ATG_IR1_CIS: Attagene CIS-FACTORIAL HepG2 Assay for human Nuclear Receptor Subfamily 1 Group H Member 4 (NR1H4), IR1 submotif (AID 2282946). The conditions noted are these: IR1 reporter transcription, actives raise or lower the signal. The essentials: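 HepG2 cells transiently transfected with multiplexed cis-element reporter units read endogenous transcription factor activity. After 24 h compound exposure, reporter mRNA was quantified by RT-PCR, fluorescent labelling, HpaI digestion and capillary electrophoresis; bidirectional fitting versus DMSO baseline.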
Sequence of Bile acid receptor (Homo sapiens) (Q96RI1 whole entry, looked up): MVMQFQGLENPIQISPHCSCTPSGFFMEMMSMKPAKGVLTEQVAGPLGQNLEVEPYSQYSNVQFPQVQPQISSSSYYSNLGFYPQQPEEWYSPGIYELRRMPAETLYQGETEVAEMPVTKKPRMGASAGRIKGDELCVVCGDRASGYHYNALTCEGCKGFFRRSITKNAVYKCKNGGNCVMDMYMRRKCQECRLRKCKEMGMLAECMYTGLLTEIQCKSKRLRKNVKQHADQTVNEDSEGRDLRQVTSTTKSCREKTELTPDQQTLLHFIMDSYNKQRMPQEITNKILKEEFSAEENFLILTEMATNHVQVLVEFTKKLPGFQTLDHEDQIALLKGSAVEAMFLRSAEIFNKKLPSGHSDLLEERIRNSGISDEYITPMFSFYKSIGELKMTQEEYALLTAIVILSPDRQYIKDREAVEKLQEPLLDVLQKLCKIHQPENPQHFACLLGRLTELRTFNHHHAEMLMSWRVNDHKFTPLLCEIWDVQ

Test [3] is described as follows: ATG_GRE_CIS: Attagene CIS-FACTORIAL HepG2 Assay for human Glucocorticoid Response Elements (GRE) (AID 2282947). To be noted: HepG2 GRE cis-reporter, Attagene multiplex mRNA; actives raise or lower the signal. An outline of the steps: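 Reporter transcripts read by RT-PCR with capillary electrophoresis fluorescence after a 24 h chemical exposure of HepG2 cells transiently transfected with multiple cis-element reporter units. Gain or loss fitted against DMSO.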

A short description of test [4]: ATG_ISRE_CIS: Attagene CIS-FACTORIAL HepG2 Assay for human Interferon Regulatory Factor 1 (IRF1) binding to an Interferon-Stimulated Response Element (ISRE) (AID 2282948). The conditions noted are these: HepG2 ISRE cis-reporter (Attagene), mRNA transcription readout; actives raise or lower the signal. The essentials:
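Endogenous transcription factor activity read as reporter transcript abundance via RT-PCR and capillary electrophoresis. HepG2 cells transiently transfected, 24 h chemical exposure. Gain or loss fitted against DMSO baseline.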

Test [5] can be described thus: ATG_M_32_CIS: Attagene CIS-FACTORIAL HepG2 Assay for M32 Transcription Factor (Internal Marker) (AID 2282949).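 Further: background control marker of the multiplexed CIS panel rather than a real target.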 To be noted: HepG2 Attagene cis-factorial M32 reporter, mRNA; actives raise or lower the signal. The essentials: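 HepG2 transfectants (cis-regulated reporter transcription units) dosed 24 h. Reporter mRNA by RT-PCR plus CE, analysed as gain or loss relative to DMSO.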

Test [6] can be described thus: ATG_M_06_CIS: Attagene CIS-FACTORIAL HepG2 Assay for M06 Transcription Factor (Internal Marker) (AID 2282950). The conditions noted are these: HepG2 Attagene CIS-FACTORIAL M06 internal marker reporter; actives raise or lower the signal. An outline of the steps:
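Read-out is fluorescence of labelled reporter cDNA fragments resolved by capillary electrophoresis after RT-PCR. Cells: HepG2 carrying transfected cis-promoter reporter units, treated 24 h. Gain or loss of signal fitted relative to DMSO.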

In test [7] the target is Hypoxia-inducible factor 1-alpha (Homo sapiens) (UniProt Q16665). The experiment in a line: ATG_HIF1a_CIS: Attagene CIS-FACTORIAL HepG2 Assay for human Hypoxia Inducible Factor 1 (HIF1A) (AID 2282951). The conditions noted are these: HepG2 Attagene cis-factorial HIF1a reporter transcription; actives raise or lower the signal. The essentials:
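HepG2 cells transiently transfected with multiple cis-regulated reporter transcription units measure endogenous transcription factor activity. After 24 h exposure, reporter mRNA is quantified by RT-PCR with 6-FAM labelling, HpaI digestion and capillary electrophoresis. Bidirectional fitting against DMSO.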

Test [8] deals with Hepatocyte nuclear factor 6 (Homo sapiens) (UniProt Q9UBC0). The experiment in a line: ATG_HNF6_CIS: Attagene CIS-FACTORIAL HepG2 Assay for human Hepatocyte Nuclear Factor 6 (HNF6) (AID 2282952). The conditions noted are these: HepG2 Attagene cis-factorial HNF6 reporter transcription; actives raise or lower the signal. The essentials:
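Endogenous transcription factor activity in human HepG2 liver cells was captured through cis-regulated reporter constructs. After 24 h treatment, reporter mRNA was measured by RT-PCR with capillary electrophoresis, and activity was fitted in both directions relative to DMSO.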

In test [9] the target is Heat shock factor protein 1 (Homo sapiens) (UniProt Q00613). The experiment in a line: ATG_HSE_CIS: Attagene CIS-FACTORIAL HepG2 Assay for human Heat Shock Transcription Factor 1 (HSE) (AID 2282953). To be noted: HepG2 HSE cis-reporter, Attagene RNA transcription; actives raise or lower the signal. The essentials:
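HepG2, transient MRTU transfection, cis-promoter reporters (endogenous TF activity). 24 h compound. RNA → oligo(dT) RT → PCR → 6-FAM primer extension → HpaI cut → CE. Bidirectional fit vs DMSO.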

Test [10] is described as follows: ATG_MRE_CIS: Attagene CIS-FACTORIAL HepG2 Assay for human Metal Responsive Element (MRE) (AID 2282954). To be noted: HepG2 MRE cis-reporter transcription, Attagene multiplex; actives raise or lower the signal. The essentials:
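Endogenous MRE-dependent transcription read as reporter mRNA in transiently transfected human HepG2 cells at 24 h. RNA reverse-transcribed, PCR-amplified, labelled and resolved by capillary electrophoresis; gain or loss relative to DMSO.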

Test [11] is described as follows: ATG_PXRE_CIS: Attagene CIS-FACTORIAL HepG2 Assay for human Pregnane X Receptor Element (PXRE) (AID 2282957). The conditions noted are these: HepG2 Attagene CIS-FACTORIAL PXRE reporter, mRNA; actives raise or lower the signal. An outline of the steps:
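Endogenous transcription factor activity in HepG2 was gauged through induction of reporter mRNA driven by a cis-regulating promoter element, sampled 24 h post-treatment. Activity was fitted in both directions against DMSO negative control.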

Test [12] in a line: ATG_PPRE_CIS: Attagene CIS-FACTORIAL HepG2 Assay for human Peroxisome Proliferator-activated Response Element (PPRE) (AID 2282958). To be noted: HepG2 PPRE cis-element reporter, Attagene transcription factor profiling; actives raise or lower the signal. An outline of the steps: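 HepG2 cells are transiently transfected with multiplexed cis-promoter reporter units to report endogenous PPAR activity. After 24 h dosing, reporter mRNA is read by RT-PCR and capillary electrophoresis. Fitting is bidirectional against DMSO.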

A short description of test [13]: ATG_RORE_CIS: Attagene CIS-FACTORIAL HepG2 Assay for human RAR-related Orphan Receptor Element (RORE) (AID 2282959). The conditions noted are these: HepG2 Attagene cis-factorial RORE reporter, mRNA; actives raise or lower the signal. An outline of the steps: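 HepG2 cells carrying transiently transfected cis-regulated reporter units; RORE-driven reporter mRNA quantified 24 h post-dosing by RT-PCR, 6-FAM primer extension, HpaI digestion and capillary electrophoresis. Bidirectional fit versus DMSO.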

A short description of test [14]: ATG_Sox_CIS: Attagene CIS-FACTORIAL HepG2 Assay for human SRY-box transcription factor (SOX) (AID 2282960). The conditions noted are these: HepG2 Attagene cis-factorial SOX reporter, mRNA; actives raise or lower the signal. An outline of the steps:
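HepG2 cells transiently transfected with multiple cis-regulated reporter units, then dosed for 24 h. Reporter mRNA quantified by RT-PCR, fluorescent labelling, HpaI digestion and capillary electrophoresis; bidirectional fit versus DMSO.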

Test [15] concerns the target Transcription factor Sp1 (Homo sapiens) (UniProt P08047). The experiment in a line: ATG_Sp1_CIS: Attagene CIS-FACTORIAL HepG2 Assay for human Specificity Protein 1 (Sp1) (AID 2282961). The conditions noted are these: HepG2 Sp1 cis-reporter transcription, actives raise or lower the signal. An outline of the steps: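 HepG2 cells transiently transfected with multiplexed cis-regulated reporter constructs, chemical exposure 24 h. Reporter mRNA quantified by RT-PCR with capillary electrophoresis; bidirectional fit relative to DMSO.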

Test [16] in a line: ATG_SREBP_CIS: Attagene CIS-FACTORIAL HepG2 Assay for human Sterol Regulatory Element Binding (SREBP) (AID 2282962). The conditions noted are these: HepG2 Attagene cis-factorial SREBP reporter, mRNA; actives raise or lower the signal. An outline of the steps: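 Endogenous SREBP activity read as cis-element-driven reporter transcript in transiently transfected HepG2, 24 h post-dosing; quantified via RT-PCR plus capillary electrophoresis of fluorescent fragments. Gain or loss of signal fitted relative to DMSO baseline.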

Test [17] is described as follows: ATG_TA_CIS: Attagene CIS-FACTORIAL HepG2 Assay for human TA Basal Promoter (AID 2282964). The conditions noted are these: HepG2 Attagene CIS-factorial TA basal promoter reporter; actives raise or lower the signal. An outline of the steps:
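Read-out: fluorescent reporter-transcript fragments resolved by capillary electrophoresis after RT-PCR and HpaI digestion. Source: HepG2 cells carrying transiently transfected multi-reporter cis constructs, treated 24 h. Endpoint fitted bidirectionally relative to DMSO.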

Test [18] in a line: ATG_PBREM_CIS: Attagene CIS-FACTORIAL HepG2 Assay for human Phenobarbital-responsive Enhancer Module (PBREM) (AID 2282955). To be noted: HepG2 PBREM cis-reporter, Attagene multiplexed transcription; actives raise or lower the signal. The essentials: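 HepG2 cells transiently transfected with multiple cis-regulated reporter units measure endogenous transcription factor activity; 24 h compound exposure. Reporter mRNA quantified by RT-PCR, fluorescent labelling, HpaI digestion and capillary electrophoresis; bidirectional fit versus DMSO.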

The target of test [19] is Paired box protein Pax-6 (Homo sapiens) (UniProt P26367). As to the kind of experiment: ATG_Pax6_CIS: Attagene CIS-FACTORIAL HepG2 Assay for human Paired Box 6 (PAX6) (AID 2282956). To be noted: HepG2 CIS-FACTORIAL PAX6 reporter transcription, RNA readout; actives raise or lower the signal. The essentials: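 Read-out is reporter transcript level, measured by RT-PCR with fluorescent primer extension and capillary electrophoresis after 24 h dosing of transfected HepG2 cells. Activity in either direction fitted relative to DMSO control.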
Sequence of Paired box protein Pax-6 (Homo sapiens) (P26367 whole entry, looked up): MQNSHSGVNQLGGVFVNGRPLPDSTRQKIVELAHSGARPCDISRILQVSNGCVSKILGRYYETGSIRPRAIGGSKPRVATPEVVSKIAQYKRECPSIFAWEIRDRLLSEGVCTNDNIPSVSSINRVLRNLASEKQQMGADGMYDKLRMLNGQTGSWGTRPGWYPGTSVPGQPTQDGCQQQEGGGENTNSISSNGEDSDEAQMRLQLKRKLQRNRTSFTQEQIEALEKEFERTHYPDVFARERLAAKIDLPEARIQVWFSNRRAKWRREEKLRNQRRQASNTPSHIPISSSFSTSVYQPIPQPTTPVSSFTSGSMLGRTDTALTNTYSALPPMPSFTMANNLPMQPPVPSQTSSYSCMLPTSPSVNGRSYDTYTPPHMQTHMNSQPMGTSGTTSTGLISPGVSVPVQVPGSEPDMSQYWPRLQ

Test [20] has as its target Signal transducer and activator of transcription 3 (Homo sapiens) (UniProt P40763). As to the kind of experiment: ATG_STAT3_CIS: Attagene CIS-FACTORIAL HepG2 Assay for human Signal Transducer and Activator of Transcription 3 (STAT3) (AID 2282963). The conditions noted are these: HepG2, Attagene cis-factorial STAT3 reporter transcription; actives raise or lower the signal. An outline of the steps: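 Readout is reporter transcript quantified by RT-PCR and capillary electrophoresis, with 6-FAM primer extension and HpaI digestion. Total RNA is taken 24 h after dosing transiently transfected HepG2 carrying cis-regulated reporter units. Bidirectional fit against DMSO.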

The source made the active and inactive calls. How the source made its calls: active means hit-call score of the fitted dose curve at least 0.9, where 1 is the maximum; inactive means score below 0.9.

Sequence of Transcription factor Sp1 (Homo sapiens) (P08047 whole entry, looked up): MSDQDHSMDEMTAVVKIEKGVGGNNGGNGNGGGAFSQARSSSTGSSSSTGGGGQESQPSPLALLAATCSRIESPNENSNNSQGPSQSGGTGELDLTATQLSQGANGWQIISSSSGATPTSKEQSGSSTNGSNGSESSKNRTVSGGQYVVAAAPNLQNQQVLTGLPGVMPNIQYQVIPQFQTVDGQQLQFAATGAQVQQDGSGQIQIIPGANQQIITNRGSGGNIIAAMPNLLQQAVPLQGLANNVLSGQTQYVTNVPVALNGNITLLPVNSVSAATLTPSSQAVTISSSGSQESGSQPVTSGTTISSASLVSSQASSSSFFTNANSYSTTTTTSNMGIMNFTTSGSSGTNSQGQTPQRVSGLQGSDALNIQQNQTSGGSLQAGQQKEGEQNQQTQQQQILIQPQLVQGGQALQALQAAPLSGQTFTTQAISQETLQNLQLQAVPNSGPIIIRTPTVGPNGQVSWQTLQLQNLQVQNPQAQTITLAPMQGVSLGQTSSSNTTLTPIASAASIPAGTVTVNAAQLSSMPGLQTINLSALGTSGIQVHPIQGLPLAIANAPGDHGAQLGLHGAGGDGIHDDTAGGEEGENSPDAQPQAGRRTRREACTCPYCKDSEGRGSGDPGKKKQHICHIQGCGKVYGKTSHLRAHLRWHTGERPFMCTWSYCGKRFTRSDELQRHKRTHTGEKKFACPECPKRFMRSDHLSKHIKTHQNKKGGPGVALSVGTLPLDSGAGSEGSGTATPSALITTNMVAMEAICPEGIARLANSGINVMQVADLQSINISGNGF
Sequence of Signal transducer and activator of transcription 3 (Homo sapiens) (P40763 whole entry, looked up): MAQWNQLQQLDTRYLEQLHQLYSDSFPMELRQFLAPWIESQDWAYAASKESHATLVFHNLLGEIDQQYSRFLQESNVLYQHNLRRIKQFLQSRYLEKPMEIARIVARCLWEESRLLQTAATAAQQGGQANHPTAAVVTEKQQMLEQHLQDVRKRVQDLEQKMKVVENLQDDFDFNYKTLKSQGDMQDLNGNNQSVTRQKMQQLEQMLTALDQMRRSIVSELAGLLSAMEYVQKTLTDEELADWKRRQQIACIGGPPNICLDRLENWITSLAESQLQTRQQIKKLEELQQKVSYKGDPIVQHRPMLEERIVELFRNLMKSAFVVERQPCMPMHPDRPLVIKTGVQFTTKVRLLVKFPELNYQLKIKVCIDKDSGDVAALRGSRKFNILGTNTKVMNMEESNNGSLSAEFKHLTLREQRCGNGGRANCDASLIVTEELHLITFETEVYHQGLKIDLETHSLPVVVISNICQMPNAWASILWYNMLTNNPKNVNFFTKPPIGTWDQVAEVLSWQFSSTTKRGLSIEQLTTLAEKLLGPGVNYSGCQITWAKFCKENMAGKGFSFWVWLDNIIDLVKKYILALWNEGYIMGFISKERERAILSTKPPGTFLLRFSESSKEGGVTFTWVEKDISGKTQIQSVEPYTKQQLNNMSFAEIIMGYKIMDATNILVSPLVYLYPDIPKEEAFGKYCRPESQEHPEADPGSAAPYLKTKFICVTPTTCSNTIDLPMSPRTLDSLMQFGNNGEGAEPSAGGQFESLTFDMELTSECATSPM
Sequence of Heat shock factor protein 1 (Homo sapiens) (Q00613 whole entry, looked up): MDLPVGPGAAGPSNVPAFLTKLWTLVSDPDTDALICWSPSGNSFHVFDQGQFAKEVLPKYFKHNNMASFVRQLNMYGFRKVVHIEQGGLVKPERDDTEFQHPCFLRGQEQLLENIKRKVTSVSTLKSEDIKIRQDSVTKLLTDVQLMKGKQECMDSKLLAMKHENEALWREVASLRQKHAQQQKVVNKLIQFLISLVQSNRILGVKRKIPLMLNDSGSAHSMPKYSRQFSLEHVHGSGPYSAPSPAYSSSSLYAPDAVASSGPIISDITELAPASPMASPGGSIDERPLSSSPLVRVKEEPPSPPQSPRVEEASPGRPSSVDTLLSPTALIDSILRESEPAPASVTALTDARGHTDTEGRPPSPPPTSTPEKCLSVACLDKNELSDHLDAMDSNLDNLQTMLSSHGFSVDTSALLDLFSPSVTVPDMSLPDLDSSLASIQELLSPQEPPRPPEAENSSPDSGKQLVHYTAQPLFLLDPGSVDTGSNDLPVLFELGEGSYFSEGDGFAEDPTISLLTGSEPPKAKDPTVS
Sequence of Hepatocyte nuclear factor 6 (Homo sapiens) (Q9UBC0 whole entry, looked up): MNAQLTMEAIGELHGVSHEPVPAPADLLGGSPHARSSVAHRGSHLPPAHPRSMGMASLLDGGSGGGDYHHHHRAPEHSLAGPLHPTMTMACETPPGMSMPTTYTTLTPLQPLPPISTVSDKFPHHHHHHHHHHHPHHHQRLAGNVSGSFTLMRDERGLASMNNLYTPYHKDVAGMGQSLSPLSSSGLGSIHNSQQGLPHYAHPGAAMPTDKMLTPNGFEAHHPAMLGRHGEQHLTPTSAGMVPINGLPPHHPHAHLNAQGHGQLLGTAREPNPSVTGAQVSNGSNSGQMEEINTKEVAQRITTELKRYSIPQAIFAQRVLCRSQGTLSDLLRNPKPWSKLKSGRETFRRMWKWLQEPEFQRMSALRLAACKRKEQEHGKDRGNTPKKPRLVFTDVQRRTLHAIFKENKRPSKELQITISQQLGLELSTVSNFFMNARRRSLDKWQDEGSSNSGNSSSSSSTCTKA
Sequence of Hypoxia-inducible factor 1-alpha (Homo sapiens) (Q16665 whole entry, looked up): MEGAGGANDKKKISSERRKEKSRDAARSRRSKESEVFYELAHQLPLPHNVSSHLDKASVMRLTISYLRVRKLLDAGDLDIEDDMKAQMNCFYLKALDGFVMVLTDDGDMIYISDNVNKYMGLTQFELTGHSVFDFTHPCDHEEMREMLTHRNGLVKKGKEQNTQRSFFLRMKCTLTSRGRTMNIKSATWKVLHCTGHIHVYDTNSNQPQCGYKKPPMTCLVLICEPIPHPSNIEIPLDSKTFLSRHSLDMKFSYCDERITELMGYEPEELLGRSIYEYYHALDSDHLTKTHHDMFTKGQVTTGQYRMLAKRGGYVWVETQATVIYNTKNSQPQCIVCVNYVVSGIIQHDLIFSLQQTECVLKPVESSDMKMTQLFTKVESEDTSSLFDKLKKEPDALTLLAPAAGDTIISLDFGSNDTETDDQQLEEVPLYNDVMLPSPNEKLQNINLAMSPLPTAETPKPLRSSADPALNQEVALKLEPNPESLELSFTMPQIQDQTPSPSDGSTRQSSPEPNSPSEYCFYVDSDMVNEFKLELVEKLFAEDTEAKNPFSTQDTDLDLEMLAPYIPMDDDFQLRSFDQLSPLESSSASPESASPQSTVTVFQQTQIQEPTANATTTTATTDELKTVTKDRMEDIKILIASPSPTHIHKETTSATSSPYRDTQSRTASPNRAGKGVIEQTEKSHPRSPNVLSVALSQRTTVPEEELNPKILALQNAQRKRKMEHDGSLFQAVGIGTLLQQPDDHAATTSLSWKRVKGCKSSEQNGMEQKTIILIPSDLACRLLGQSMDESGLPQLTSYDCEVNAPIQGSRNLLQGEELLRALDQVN

Take `Cc1ccc2c(c1)OCC(=O)CO2`: the outcome in test [1], in test [2], in test [3], in test [4], in test [5] and in [6] was inactive. Also, the compound was classed as inactive in test [7], in [8], in [9], in test [10], in test [12] and in test [13]. Also, the result in [14], in [15], in [16] and in test [17] was inactive. Besides, the AC50 in test [11] was 77 µM (active).
For the compound `O=C(O)C(F)(F)C(F)(F)C(F)(F)C(=O)O`, the outcome in test [1], in test [2], in test [3], in test [4], in test [5] and in test [6] was inactive. Also, the compound was classed as inactive in test [8], in test [9], in test [10], in test [18], in test [19] and in test [11]. For the same compound, the outcome in test [12], in test [13], in test [14], in test [15], in test [16] and in test [20] was inactive. For the same compound, the compound was called inactive in test [17].
For the compound `CC(C)(C)c1cc(Cc2cc(C(C)(C)C)c(O)c(C(C)(C)C)c2)cc(C(C)(C)C)c1O`, the outcome in [1], in [2], in test [3], in [4], in [5] and in test [6] was inactive. Moreover, the compound was called inactive in [8], in test [9], in [10], in [18], in test [12] and in test [13]. The compound was called inactive in test [14], in test [15], in [16], in test [20] and in test [17]. For the same compound, the AC50 in [11] is 0.513 µM (active).
Consider `CO[Si](CCCOCC1CO1)(OC)OC` (configuration not stated), for which the result in test [1], in test [2], in test [3], in [4], in test [5] and in test [6] was inactive. For the same compound, the compound was called inactive in [8], in [9], in test [10], in test [18], in [19] and in test [11]. The result in test [12], in [13], in [14], in test [15], in [16] and in [17] was inactive.
Turning to `C=CCOC(=O)CC(C)C`, the compound was called inactive in [1], in test [2], in test [3], in [4], in [5] and in test [6]. Moreover, the result in test [8], in [9], in test [10], in test [18], in [19] and in [11] was inactive. Moreover, the compound was classed as inactive in [12], in test [13], in [14], in test [15], in [16] and in test [17].
Regarding `CC1=CCC2C(=O)OC(=O)C2C1` (configuration not stated), the result in [1], in [2], in [3], in test [4], in test [5] and in [6] was inactive. Moreover, the result in [7], in [8], in test [9], in [10], in test [11] and in test [12] was inactive. In addition, the compound was called inactive in test [13], in test [14], in test [15], in test [16], in [20] and in test [17].
In the case of `NC(=O)C(F)(F)C(F)(F)C(F)(F)C(F)F`, the compound was classed as inactive in test [1], in test [2], in test [3], in test [4], in test [5] and in test [6]. Also, the compound was classed as inactive in test [8], in test [9], in test [10], in test [18], in [19] and in [11]. The compound was called inactive in test [12], in [13], in test [14], in test [15], in [16] and in test [20]. The compound was classed as inactive in test [17].
